# Experimental data from the supplement of paper PMC8728848.
# The sample as a whole holds a higher share of the strongest signals than the screen did.
# B1: Drgal1 (Danio rerio) (protein)
# chain: MAGVLIQNMSFKVGQTLTITGVPKPDSTNFAINIGHSPEDIALHMNPRFDAHGDQCTIVCNSFQSGSWCEEHRDDNFPFIQDKEFQIKITFTNEEFLVTLPDGSEIHFPNRQGSEKYKYMYFEGEVRIQGVEIK
# Tests used:
# Assay in all cases: glycan array binding signal (z-score within array); higher = stronger binding
# Settings in all cases: glycan notation: IUPAC condensed, linker removed
# [1] = target: Fuc(a1-2)Gal(b1-3)GalNAc(a1-3)[Fuc(a1-2)]Gal(b1-4)Glc
# How it was run: (§1)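 The Consortium for Functional Glycomics database supplied 3228 glycan arrays, of which those lacking an available protein sequence were dropped. The binding signal, a within-array Z-score, was averaged across arrays of the same protein sequence and across linkers. Negative scores can be read as non-binding.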
# [2] = target: Fuc(a1-2)Gal(b1-3)[Fuc(a1-4)]GlcNAc(b1-3)[Gal(b1-4)GlcNAc(b1-6)]Gal(b1-4)Glc
# How it was run: as §1
# [3] = target: Fuc(a1-2)[Gal(a1-3)]Gal(b1-3)GlcNAc(b1-6)GalNAc
# How it was run: as §1
# [4] = target: Fuc(a1-2)[Gal(a1-3)]Gal(b1-4)[Fuc(a1-3)]Glc
# How it was run: as §1
# [5] = target: Fuc(a1-2)[Gal(a1-4)]Gal(b1-4)GlcNAc
# How it was run: as §1
# [6] = target: Fuc(a1-2)[GalNAc(a1-3)]Gal(b1-3)GalNAc(a1-3)[Fuc(a1-2)]Gal(b1-4)GlcNAc
# How it was run: as §1
# [7] = target: Fuc(a1-2)[GalNAc(a1-3)]Gal(b1-4)GlcNAc(b1-3)Gal(b1-4)GlcNAc
# How it was run: as §1
# [8] = target: Fuc(a1-2)[GalNAc(a1-3)]Gal(b1-4)[Fuc(a1-3)]GlcNAc(b1-3)GalNAc
# How it was run: as §1
# [9] = target: Fuc(a1-3)[Gal(b1-4)]GlcNAc6S
# How it was run: as §1
# Gal(a1-3)Gal(b1-3)GlcNAc = target: Gal(a1-3)Gal(b1-3)GlcNAc
# How it was run: as §1
# [10] = target: Gal(a1-3)Gal(b1-4)GlcNAc(b1-3)GalNAc
# How it was run: as §1
# [11] = target: Gal(a1-4)Gal(b1-3)GlcNAc(b1-2)Man(a1-3)[Gal(a1-4)Gal(b1-3)GlcNAc(b1-2)Man(a1-6)]Man(b1-4)GlcNAc(b1-4)GlcNAc
# How it was run: as §1
# [12] = target: Gal(b1-3)GlcNAc(b1-3)Gal(b1-4)GlcNAc(b1-6)[Gal(b1-3)GlcNAc(b1-3)]Gal(b1-4)Glc
# How it was run: as §1
# [13] = target: Gal(b1-3)[Fuc(a1-4)]GlcNAc(b1-6)GalNAc
# How it was run: as §1
# Gal(b1-4)GlcNAc = target: Gal(b1-4)GlcNAc
# How it was run: as §1
# [14] = target: Gal(b1-4)GlcNAc(a1-6)Gal(b1-4)GlcNAc
# How it was run: as §1
# [15] = target: Gal(b1-4)GlcNAc(b1-2)Man(a1-3)Man(b1-4)GlcNAc(b1-4)GlcNAc
# How it was run: as §1
# [16] = target: Gal(b1-4)GlcNAc(b1-2)[Gal(b1-4)GlcNAc(b1-4)]Man(a1-3)[GlcNAc(b1-4)][Gal(b1-4)GlcNAc(b1-2)Man(a1-6)]Man(b1-4)GlcNAc(b1-4)GlcNAc
# How it was run: as §1
# [17] = target: Gal(b1-4)GlcNAc(b1-2)[Gal(b1-4)GlcNAc(b1-6)]Man(a1-6)[Gal(b1-4)GlcNAc(b1-2)Man(a1-3)]Man(b1-4)GlcNAc(b1-4)[Fuc(a1-6)]GlcNAc
# How it was run: as §1
# [18] = target: Gal(b1-4)GlcNAc(b1-3)Gal(b1-4)GlcNAc(b1-2)[Gal(b1-4)GlcNAc(b1-3)Gal(b1-4)GlcNAc(b1-6)]Man(a1-6)[Gal(b1-4)GlcNAc(b1-3)Gal(b1-4)GlcNAc(b1-2)Man(a1-3)]Man(b1-4)GlcNAc(b1-4)[Fuc(a1-6)]GlcNAc
# How it was run: as §1
# [19] = target: Gal(b1-4)GlcNAc(b1-3)Gal(b1-4)GlcNAc(b1-3)Gal(b1-4)GlcNAc(b1-3)Gal(b1-4)GlcNAc(b1-2)[Gal(b1-4)GlcNAc(b1-3)Gal(b1-4)GlcNAc(b1-3)Gal(b1-4)GlcNAc(b1-3)Gal(b1-4)GlcNAc(b1-6)]Man(a1-6)[Gal(b1-4)GlcNAc(b1-3)Gal(b1-4)GlcNAc(b1-3)Gal(b1-4)GlcNAc(b1-3)Gal(b1-4)GlcNAc(b1-2)Man(a1-3)]Man(b1-4)GlcNAc(b1-4)[Fuc(a1-6)]GlcNAc
# How it was run: as §1
# [20] = target: Gal(b1-4)GlcNAc(b1-3)Gal(b1-4)GlcNAc(b1-3)Gal(b1-4)GlcNAc(b1-3)Gal(b1-4)GlcNAc(b1-3)Gal(b1-4)GlcNAc(b1-2)Man(a1-3)[Gal(b1-4)GlcNAc(b1-3)Gal(b1-4)GlcNAc(b1-3)Gal(b1-4)GlcNAc(b1-3)Gal(b1-4)GlcNAc(b1-3)Gal(b1-4)GlcNAc(b1-2)Man(a1-6)]Man(b1-4)GlcNAc(b1-4)GlcNAc
# How it was run: as §1
# [21] = target: Gal(b1-4)GlcNAc(b1-3)Gal(b1-4)GlcNAc(b1-3)Gal(b1-4)GlcNAc(b1-3)Gal(b1-4)GlcNAc(b1-3)Gal(b1-4)GlcNAc(b1-2)[Gal(b1-4)GlcNAc(b1-3)Gal(b1-4)GlcNAc(b1-3)Gal(b1-4)GlcNAc(b1-3)Gal(b1-4)GlcNAc(b1-3)Gal(b1-4)GlcNAc(b1-6)]Man(a1-6)[Gal(b1-4)GlcNAc(b1-3)Gal(b1-4)GlcNAc(b1-3)Gal(b1-4)GlcNAc(b1-3)Gal(b1-4)GlcNAc(b1-3)Gal(b1-4)GlcNAc(b1-2)Man(a1-3)]Man(b1-4)GlcNAc(b1-4)[Fuc(a1-6)]GlcNAc
# How it was run: as §1
# [22] = target: Gal(b1-4)GlcNAc(b1-6)Gal(b1-4)GlcNAc
# How it was run: as §1
# Gal6S(b1-3)GlcNAc6S = target: Gal6S(b1-3)GlcNAc6S
# How it was run: as §1
# Gal6S(b1-4)Glc = target: Gal6S(b1-4)Glc
# How it was run: as §1
# GalNAc(a1-3)GalNAc = target: GalNAc(a1-3)GalNAc
# How it was run: as §1
# [23] = target: GalNAc(b1-3)Gal(a1-6)Gal(b1-4)Glc
# How it was run: as §1
# GalNAc(b1-3)GalNAc = target: GalNAc(b1-3)GalNAc
# How it was run: as §1
# GalNAc(b1-4)GlcNAc = target: GalNAc(b1-4)GlcNAc
# How it was run: as §1
# Glc(b1-6)Glc = target: Glc(b1-6)Glc
# How it was run: as §1
# [24] = target: GlcNAc(b1-3)Gal(b1-4)GlcNAc(b1-3)Gal(b1-4)GlcNAc(b1-3)Gal(b1-4)GlcNAc(b1-3)Gal(b1-4)GlcNAc(b1-2)[GlcNAc(b1-3)Gal(b1-4)GlcNAc(b1-3)Gal(b1-4)GlcNAc(b1-3)Gal(b1-4)GlcNAc(b1-3)Gal(b1-4)GlcNAc(b1-6)]Man(a1-6)[GlcNAc(b1-3)Gal(b1-4)GlcNAc(b1-3)Gal(b1-4)GlcNAc(b1-3)Gal(b1-4)GlcNAc(b1-3)Gal(b1-4)GlcNAc(b1-2)Man(a1-3)]Man(b1-4)GlcNAc(b1-4)[Fuc(a1-6)]GlcNAc
# How it was run: as §1
# [25] = target: GlcNAc(b1-3)Gal(b1-4)GlcNAc(b1-6)[Gal(b1-3)]GalNAc
# How it was run: as §1
# [26] = target: Man(a1-2)Man(a1-2)Man(a1-6)[Man(a1-3)]Man
# How it was run: as §1
# [27] = target: Man(a1-2)Man(a1-3)[Man(a1-2)Man(a1-6)]Man(a1-6)[Man(a1-2)Man(a1-2)Man(a1-3)]Man
# How it was run: as §1
# Man(a1-6)Man = target: Man(a1-6)Man
# How it was run: as §1
# [28] = target: Neu5Ac(a2-3)Gal(b1-3)GalNAc6S
# How it was run: as §1
# [29] = target: Neu5Ac(a2-3)Gal(b1-4)GlcNAc(b1-2)[Neu5Ac(a2-3)Gal(b1-4)GlcNAc(b1-6)]Man(a1-6)[Neu5Ac(a2-3)Gal(b1-4)GlcNAc(b1-2)Man(a1-3)][GlcNAc(b1-4)]Man(b1-4)GlcNAc(b1-4)GlcNAc
# How it was run: as §1
# [30] = target: Neu5Ac(a2-3)Gal(b1-4)GlcNAc(b1-3)Gal
# How it was run: as §1
# [31] = target: Neu5Ac(a2-3)Gal(b1-4)GlcNAc(b1-3)Gal(b1-4)[Fuc(a1-3)]GlcNAc
# How it was run: as §1
# [32] = target: Neu5Ac(a2-3)Gal(b1-4)GlcNAc6S
# How it was run: as §1
# [33] = target: Neu5Ac(a2-3)Gal(b1-4)[Fuc(a1-3)]GlcNAc(b1-3)GalNAc
# How it was run: as §1
# [34] = target: Neu5Ac(a2-6)Gal(b1-4)GlcNAc(b1-2)Man(a1-3)[Neu5Ac(a2-6)Gal(b1-4)GlcNAc(b1-2)Man(a1-6)]Man(b1-4)GlcNAc(b1-4)GlcNAc
# How it was run: as §1
# [35] = target: Neu5Ac(a2-6)Gal(b1-4)GlcNAc(b1-2)Man(a1-6)Man(b1-4)GlcNAc(b1-4)GlcNAc
# How it was run: as §1
# [36] = target: Neu5Ac(a2-6)Gal(b1-4)GlcNAc(b1-2)[Neu5Ac(a2-6)Gal(b1-4)GlcNAc(b1-4)]Man(a1-3)[GlcNAc(b1-4)][Neu5Ac(a2-6)Gal(b1-4)GlcNAc(b1-4)Man(a1-6)]Man(b1-4)GlcNAc(b1-4)GlcNAc
# How it was run: as §1
# [37] = target: Neu5Ac(b2-6)Gal(b1-4)GlcNAc
# How it was run: as §1
# Neu5Gc(a2-3)Gal(b1-4)Glc = target: Neu5Gc(a2-3)Gal(b1-4)Glc
# How it was run: as §1
binder,measurement,setting,value
B1,glycan array binding signal (z-score),[1],-0.59
same,glycan array binding signal (z-score),[2],0.383
same,glycan array binding signal (z-score),[3],0.084
same,glycan array binding signal (z-score),[4],-0.54
same,glycan array binding signal (z-score),[5],0.347
same,glycan array binding signal (z-score),[6],-0.091
same,glycan array binding signal (z-score),[7],-0.493
same,glycan array binding signal (z-score),[8],2.22
same,glycan array binding signal (z-score),[9],2.04
same,glycan array binding signal (z-score),Gal(a1-3)Gal(b1-3)GlcNAc,-0.76
same,glycan array binding signal (z-score),[10],-0.48
same,glycan array binding signal (z-score),[11],-0.114
same,glycan array binding signal (z-score),[12],1.9
same,glycan array binding signal (z-score),[13],-0.443
same,glycan array binding signal (z-score),Gal(b1-4)GlcNAc,-0.448
same,glycan array binding signal (z-score),[14],0.244
same,glycan array binding signal (z-score),[15],0.231
same,glycan array binding signal (z-score),[16],-0.015
same,glycan array binding signal (z-score),[17],0.501
same,glycan array binding signal (z-score),[18],1.92
same,glycan array binding signal (z-score),[19],2.07
same,glycan array binding signal (z-score),[20],7.35
same,glycan array binding signal (z-score),[21],2.15
same,glycan array binding signal (z-score),[22],0.065
same,glycan array binding signal (z-score),Gal6S(b1-3)GlcNAc6S,-0.095
same,glycan array binding signal (z-score),Gal6S(b1-4)Glc,0.281
same,glycan array binding signal (z-score),GalNAc(a1-3)GalNAc,0.206
same,glycan array binding signal (z-score),[23],-0.416
same,glycan array binding signal (z-score),GalNAc(b1-3)GalNAc,0.158
same,glycan array binding signal (z-score),GalNAc(b1-4)GlcNAc,3.67
same,glycan array binding signal (z-score),Glc(b1-6)Glc,-0.633
same,glycan array binding signal (z-score),[24],1.89
same,glycan array binding signal (z-score),[25],-0.519
same,glycan array binding signal (z-score),[26],-0.589
same,glycan array binding signal (z-score),[27],-0.28
same,glycan array binding signal (z-score),Man(a1-6)Man,1.43
same,glycan array binding signal (z-score),[28],-0.412
same,glycan array binding signal (z-score),[29],3.36
same,glycan array binding signal (z-score),[30],-0.372
same,glycan array binding signal (z-score),[31],-0.022
same,glycan array binding signal (z-score),[32],-0.362
same,glycan array binding signal (z-score),[33],5.78
same,glycan array binding signal (z-score),[34],0.521
same,glycan array binding signal (z-score),[35],0.046
same,glycan array binding signal (z-score),[36],-0.106
same,glycan array binding signal (z-score),[37],0.234
same,glycan array binding signal (z-score),Neu5Gc(a2-3)Gal(b1-4)Glc,0.145
